NOMO-1 viab = STK33 inhibitor candidate reducing NOMO-1 cell viability; NOMO-1 AML viability, CellTiter-Glo luminescence, 72 h; inhibition, % (no concentration beside the values); 37,000 compounds, 7.5% hits; AID 2330; in the data active = inhibition above about 80%
ROS inducer = raises reactive oxygen species in U2OS cancer cells; AID 624156; 46,000 compounds, 2% hits; U2OS ROS induction, H2DCF-DA fluorescence; ROS induction (% of piperlongumine), % at 10 µM; in the data active = ROS induction above about 79%, passing the limit was not always enough;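 also: 0% = DMSO vehicle median and 100% = reference compound median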
* marks the source's active call; other numbers are inactive results. Shown is part of a subset that was picked to be rich in hits.

COc1ccc(NC(=O)CSc2nnc(-c3ccccc3)c(-c3ccccc3)n2)cc1 was read as NOMO-1 viab -18.6 and ROS inducer 7.1.
Screening c1ccc(CN(CCN(Cc2ccccn2)Cc2ccccn2)Cc2ccccn2)nc1 returned NOMO-1 viab 98.4* and ROS inducer -2.3.
COC(=O)c1ccccc1S(=O)(=O)/C(C#N)=C/Nc1nc(SC)nc(C2CC2)n1 was read as NOMO-1 viab 13.6 and ROS inducer 4.7.
`Cc1ccc(CN2C(=O)C(O)(CC(=O)c3c(C)coc3C)c3cc(Cl)ccc32)cc1` (stereo not drawn) gave NOMO-1 viab 127.6* and ROS inducer 2.8.
`C[C@@H]1CN([C@H](C)CO)C(=O)Cc2cc(NC(=O)Nc3ccc4c(c3)OCO4)ccc2O[C@@H]1CN(C)Cc1ccc(Cl)c(Cl)c1` gave NOMO-1 viab 108.2* and ROS inducer 4.5.
Cc1c(Cc2ccccc2)c(=O)oc2cc(OC(C)C)ccc12 was read as NOMO-1 viab 61.7 and ROS inducer 53.0.
`CCOC(=O)c1cnc2cc(C(F)(F)F)ccc2c1N(C)Cc1ccccc1` gave NOMO-1 viab 38.3 and ROS inducer 61.5.
Cc1ccc(S(=O)(=O)Nc2ccc3c(c2)C(=O)N([C@H](C)CO)C[C@H](C)[C@@H](CN(C)S(=O)(=O)c2ccc(C)cc2)OCCCC[C@@H](C)O3)cc1 was read as NOMO-1 viab 60.7 and ROS inducer 19.1.
`C[C@@H]1CN([C@H](C)CO)C(=O)c2cccc(NC(=O)C3CCCCC3)c2O[C@@H]1CN(C)Cc1ccc(Oc2ccccc2)cc1` gave NOMO-1 viab 24.8 and ROS inducer 54.1.
C[C@H]1CN([C@@H](C)CO)C(=O)Cc2cc(NC(=O)Cc3ccccc3)ccc2O[C@H]1CN(C)Cc1ccc(C(F)(F)F)cc1 was read as NOMO-1 viab 46.1 and ROS inducer 2.9.
Screening COc1ccccc1C(=O)Oc1c(CN2CCOCC2)cc(Cl)c2cccnc12 returned NOMO-1 viab 109.0*.
`C[C@@H]1CN([C@@H](C)CO)C(=O)c2cccc(NC(=O)C3CCCCC3)c2O[C@@H]1CN(C)Cc1ccc(-c2ccccc2)cc1` gave NOMO-1 viab 76.5 and ROS inducer 65.6.
CO[C@@H]1CC(OC2CCC3(C)C(CCC45CCC(C6=CC(=O)OC6)C(C)(CCC43)C5=O)C2)O[C@H](C)[C@@H]1O[C@@H]1O[C@H](CO[C@@H]2O[C@H](CO)[C@@H](O)[C@H](O)[C@H]2O)[C@@H](O)[C@H](O)[C@H]1O (stereo partly drawn) was read as NOMO-1 viab 118.9* and ROS inducer 1.0.
Screening C=CCOC(=O)[C@H]1[C@@H]2C(=O)O[C@@H](c3ccccc3)[C@@H](c3ccccc3)N2[C@@H](c2ccc(OCCOC(=O)[C@@H]3C[C@@H]4C(=O)NCC(=O)N4[C@@H]3c3ccc(O)cc3)cc2)[C@]12C(=O)Nc1ccc(I)cc12 returned ROS inducer 9.4.
For O=C(NCc1ccccc1)[C@@]1(CCS(=O)(=O)c2ccccc2)N=C(c2ccc(OCCCO)cc2)O[C@H]1c1ccccc1 the results were ROS inducer 78.3*.
Screening COc1ccccc1NC(=O)CN1C(=O)C2C3CCC(C3)C2C1=O (stereo not drawn) returned NOMO-1 viab 10.4.
C[C@@H]1CN([C@H](C)CO)C(=O)c2cccc(NC(=O)c3ccc(-c4nccs4)cc3)c2O[C@H]1CN(C)C(=O)Nc1ccc2c(c1)OCO2 was read as NOMO-1 viab -22.5 and ROS inducer -14.9.
Screening COc1ccc(Cl)cc1NC(=O)CSc1nc2ccc(NC(=O)c3ccc(C)cc3)cc2s1 returned NOMO-1 viab 41.4 and ROS inducer 15.1.
For CCCCc1c(C)nc(SCc2ccccc2)[nH]c1=O the results were ROS inducer 6.1.
Cc1ccc(S(=O)(=O)N(C)C[C@H]2Oc3c(NC(=O)Nc4ccc(F)cc4)cccc3C(=O)N([C@@H](C)CO)C[C@H]2C)cc1 was read as NOMO-1 viab 98.1* and ROS inducer 1.8.
COC(=O)c1cccc(NC(=O)CN(c2ccc(F)c(Cl)c2)S(C)(=O)=O)c1C was read as NOMO-1 viab 105.9* and ROS inducer -8.3.
`CN(C)S(=O)(=O)c1ccc(C(=O)Nc2nc3c(s2)CCc2ccccc2-3)cc1` gave NOMO-1 viab 113.4* and ROS inducer 44.5.
Screening COc1ccc(C[C@H](N)C(=O)N[C@@H]2[C@@H](CO)OC(n3cnc4c(N(C)C)ncnc43)[C@@H]2O)cc1 (stereo partly drawn) returned NOMO-1 viab 108.2* and ROS inducer -4.0.
For COc1ccc(S(=O)(=O)Nc2ccc3c(c2)CC(=O)N([C@H](C)CO)C[C@@H](C)[C@@H](CN(C)C(=O)Nc2ccc4c(c2)OCO4)O3)cc1 the results were NOMO-1 viab 10.0 and ROS inducer 9.6.
For C[C@H](CO)N1C[C@H](C)[C@H](CN(C)Cc2ccc(C(=O)O)cc2)Oc2ccc(NC(=O)Nc3ccc(C(F)(F)F)cc3)cc2C1=O the results were NOMO-1 viab -14.8 and ROS inducer -4.9.
`COC(=O)C(CC#Cc1ccc2c(c1)[C@]1(C(=O)N2)[C@H](C(N)=O)[C@H]2C(=O)O[C@H](c3ccccc3)[C@H](c3ccccc3)N2[C@@H]1c1ccc(OCCO)cc1)C(=O)OC` gave ROS inducer 30.5.
CC(C)=CCc1c(O)cc(O)c2c1OC(c1ccc(O)c(O)c1)CC2=O (stereo not drawn) was read as ROS inducer 52.1.
Screening COc1ccc(CN(C)C[C@@H]2Oc3c(NC(=O)Nc4ccc5c(c4)OCO5)cccc3C(=O)N([C@@H](C)CO)C[C@H]2C)cc1 returned NOMO-1 viab 87.0* and ROS inducer 10.7.
`COC(=O)C(CC#Cc1ccc2c(c1)[C@]1(C(=O)N2)[C@H](C(N)=O)[C@H]2C(=O)O[C@H](c3ccccc3)[C@H](c3ccccc3)N2[C@@H]1c1ccccc1OCCO)C(=O)OC` gave ROS inducer 142.3*.
COc1ccc(C(NC(C)=O)c2c(O)ccc3ccccc23)cc1OC (stereo not drawn) was read as NOMO-1 viab -20.5 and ROS inducer -17.8.
Screening C[C@@H]1CN([C@H](C)CO)C(=O)c2cccc(NC(=O)c3nc4ccccc4s3)c2O[C@H]1CN(C)Cc1ccc(C(=O)Nc2ccccc2N)cc1 returned NOMO-1 viab 119.8* and ROS inducer 149.9*.
Screening Cc1noc(C)c1S(=O)(=O)Nc1ccc2c(c1)C(=O)N([C@H](C)CO)C[C@H](C)[C@H](CN(C)S(=O)(=O)c1ccc(Cl)cc1)O2 returned NOMO-1 viab 12.4 and ROS inducer 29.7.
For Cc1noc(C)c1NC(=O)N(C)C[C@H]1Oc2ccc(NC(=O)Nc3ccc(C(F)(F)F)cc3)cc2C(=O)N([C@@H](C)CO)C[C@H]1C the results were NOMO-1 viab 0.1 and ROS inducer 5.0.
`CSc1sc(C#N)c(C)c1C(=O)/C=C/N(C)C` gave NOMO-1 viab -8.0 and ROS inducer 7.7.
For CC1(C)CC(=O)C2=C(C1)NC(Nc1nc3ccccc3o1)=NC2c1ccccc1 (stereo not drawn) the results were ROS inducer 21.4.
CCCNS(=O)(=O)c1ccc2c(c1)SCC(=O)N2 was read as ROS inducer -4.9.
`C[C@H](CO)N1C[C@H](C)[C@H](CN(C)C(=O)NC2CCCCC2)Oc2ncc(-c3cc4ccccc4o3)cc2C1=O` gave ROS inducer 68.9.
For CC1=CC(C)(C)N(S(=O)(=O)c2ccc(C)cc2)c2ccccc21 the results were NOMO-1 viab 111.1* and ROS inducer 19.9.
`COc1ccc(CN(C)C[C@@H]2Oc3ccc(NS(=O)(=O)c4cccs4)cc3C(=O)N([C@H](C)CO)C[C@@H]2C)cc1` gave NOMO-1 viab 10.1 and ROS inducer 14.8.

Compound activity from PubChem BioAssay.
